In the supplement of paper PMC10681739:

biological target: RUNX1 (UniProt Q01196); assay: RUNX1 binding intensity (PBM fluorescence), RUNX1 alone (arbitrary fluorescence units); higher = stronger binding; conditions: RUNX1 concentration 2 nM; ETS1 concentration 0 nM
Method: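 Cooperative gcPBM on 36-bp genomic probes with neighbouring ETS1 and RUNX1 sites. Recombinant human RUNX1 (2 nM) was incubated alone or with ETS1 (25 nM) and detected with anti-RUNX1 antibody plus Alexa488 secondary. Values are medians over 4 replicate spots; the RUNX1+ETS1 data were normalised to the RUNX1-only data. The probes sit in constant array flanks that are not printed.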
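For RUNX1 binding intensity (PBM fluorescence), RUNX1 alone in this document: Full-length recombinant human RUNX1 bound to double-stranded 36-bp genomic probes on a high-density microarray, scored as Alexa488 fluorescence per spot via anti-RUNX1 antibody, median of four replicate spots.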

Sequence of RUNX1 (Q01196 whole entry): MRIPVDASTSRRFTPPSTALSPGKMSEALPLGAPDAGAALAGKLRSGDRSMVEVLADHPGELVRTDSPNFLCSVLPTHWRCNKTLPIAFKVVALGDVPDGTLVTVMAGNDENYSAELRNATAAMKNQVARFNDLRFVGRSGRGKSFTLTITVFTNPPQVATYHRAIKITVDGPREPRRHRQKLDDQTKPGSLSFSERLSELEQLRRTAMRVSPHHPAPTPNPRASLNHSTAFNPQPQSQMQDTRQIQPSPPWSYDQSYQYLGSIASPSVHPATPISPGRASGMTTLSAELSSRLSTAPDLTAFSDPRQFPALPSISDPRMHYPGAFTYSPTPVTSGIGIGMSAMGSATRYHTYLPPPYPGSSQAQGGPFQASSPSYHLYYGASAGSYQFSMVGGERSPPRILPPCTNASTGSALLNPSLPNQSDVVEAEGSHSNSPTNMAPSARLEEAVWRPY

Row | Sequence | RUNX1 binding intensity
1 | GCCCCCATGCTTCCTGTTGTGGGAGATGAAGTGTGG | 878
2 | GTTGCCCCACTTCCTGCCAGTGGTTTTTGGTTGGCC | 944
3 | GACCCGGCCCGCCCCTTCCGGCCGCAGCGCGGGGCA | 952
4 | ACACAAACAGGAAGTGTTTGTGGTCCCTGCCTTTAG | 748
5 | AAAGCAAACAGGAAGTGCTGTGGTAACAAGGCCCCA | 728
6 | GCACTCATTTCCTGTCCCCTGTGGTTTAAAGGTTTT | 1260
7 | CATGGGACCCGGAAGTGTGTGGTAAAGCGCCGGGGC | 896
8 | ACCTTCGCCGGATGCTGTGGCTGAAACCACAGCATT | 994
9 | GAAGCCAGGAAATGGTGCGTGTGCGGGGCCGGGCGC | 663
10 | GAGGAGGAAAGCGGAAGCGCTGCCCGCAGTGGTAGG | 651
11 | CCCCTATATCACAGGATGCCGCAAACTAGTAACAGG | 827
12 | TAAAGAAACAGGATGACTGTGGTTTACTGCGAGCAT | 830
13 | GCGGCTGAGAACACAGGATGTGGCTTTTGGCAGATG | 674
14 | ACTATTTTTAGACTTCCCCACCCCGCAGTTTCAAGG | 1270
15 | TGTGTAACTTCCTGGCTTTGGTGGTTTCCCCCTCCT | 757
16 | CTCCACCGGATGCAGCAATGAAGGCCGCAGGAATGG | 712
17 | CTCACTTCCCCGGCAGCTCCCTCGCCCCGACCGCAG | 1910
18 | CTTTGTTGAAAAGGATGTGGTCATCTGATCTTGCTG | 864
19 | ACAGGAAATGACATCAGAATCTCCAAACCACAACCA | 1390
20 | GAGGAAGAGTCTTCCTGTAACCACTAGAGGGCGCTG | 705

Row | Sequence | RUNX1 binding intensity
21 | TGGTTTCTCACTGGCGGATGTGGGTGGGTCGCCTCC | 723
22 | CCCAATTTCCTTTGCTCTGCTGTCTGCCAACCGCAA | 2740
23 | TGCTCAGAAGGGCATCCGGTTGCGGAGAAGGTACAC | 653
24 | TAACTACTTCCTTTTACTATCTACCACAATTTAATT | 1620
25 | GAGTCGCTTCCGCTCCCGCCCCGCTCTGTGGCGTAG | 748
26 | GCAGCTGCAAACAGGAAACCACAGCAGCGTAGCGGA | 962
27 | CTCACTCATCTGACTTCCTGCGGTTTACGACAACAG | 11100
28 | CTTGTGAAATGTATCCTGTGGTTGCCGGCTGAAGTG | 848
29 | TAAAACACCAGGAAACTCTGTGGTGAGTGGGAGGTG | 1060
30 | GGCTGGCCTAGGAACTTCCGCCACAAGTCCCGCCCC | 822
31 | GCGCACTTCCGGGCTGGTGAACGCGGTGACGTCACC | 804
32 | CACCTGGCCCGGACGGCTGCGGTCTGGAGGGCTGTC | 1650
33 | CCGCCGCGACACTTCCGGCGGCCACCACAGGGTATT | 727
34 | GTACTGAGTCACAGGAAACCACAAGGGAAGGGTCCC | 1570
35 | GTTGAGTAGTGACAGGAAGTGACCGCAAGGGGGCGC | 1860
36 | AGCTTGCTTCCTGTCCCCAAAACCCACAGCACACGG | 893
37 | GTTGGGGTGCGTGTAGGATGTGGTCTGGGATGATTA | 1050
38 | GACAAAACACAGAAAGGAAGTGGTCAACTATTGCAC | 835
39 | CCACTGCCGGAAGGGGAACTGTGGGGGTGCGCGAGT | 820

biological target: T1, ETS1 (UniProt P14921); assay: ETS1 binding intensity (PBM fluorescence) in presence of RUNX1, normalised to ETS1-only experiment (arbitrary fluorescence units); higher = stronger binding; conditions: ETS1 concentration 1 nM; RUNX1 concentration 25 nM
T1 sequence: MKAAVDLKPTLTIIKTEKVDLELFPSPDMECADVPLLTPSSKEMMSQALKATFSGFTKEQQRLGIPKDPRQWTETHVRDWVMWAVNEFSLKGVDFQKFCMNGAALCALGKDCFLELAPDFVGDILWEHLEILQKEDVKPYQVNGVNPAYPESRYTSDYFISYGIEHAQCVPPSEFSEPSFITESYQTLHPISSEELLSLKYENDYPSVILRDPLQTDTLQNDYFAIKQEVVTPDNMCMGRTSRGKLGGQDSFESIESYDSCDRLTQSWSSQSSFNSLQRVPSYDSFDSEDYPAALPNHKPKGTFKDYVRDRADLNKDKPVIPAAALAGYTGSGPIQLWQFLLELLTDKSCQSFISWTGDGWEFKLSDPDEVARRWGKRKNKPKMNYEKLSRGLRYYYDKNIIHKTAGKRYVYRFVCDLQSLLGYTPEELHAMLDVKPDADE

Row | Sequence | ETS1 binding intensity
40 | GCCCCCATGCTTCCTGTTGTGGGAGATGAAGTGTGG | 1710
41 | GTTGCCCCACTTCCTGCCAGTGGTTTTTGGTTGGCC | 4220
42 | GACCCGGCCCGCCCCTTCCGGCCGCAGCGCGGGGCA | 817
43 | ACACAAACAGGAAGTGTTTGTGGTCCCTGCCTTTAG | 14500
44 | AAAGCAAACAGGAAGTGCTGTGGTAACAAGGCCCCA | 14500
45 | GCACTCATTTCCTGTCCCCTGTGGTTTAAAGGTTTT | 4620
46 | CATGGGACCCGGAAGTGTGTGGTAAAGCGCCGGGGC | 9470
47 | ACCTTCGCCGGATGCTGTGGCTGAAACCACAGCATT | 13300
48 | GAAGCCAGGAAATGGTGCGTGTGCGGGGCCGGGCGC | 1010
49 | GAGGAGGAAAGCGGAAGCGCTGCCCGCAGTGGTAGG | 8570
50 | CCCCTATATCACAGGATGCCGCAAACTAGTAACAGG | 2210
51 | TAAAGAAACAGGATGACTGTGGTTTACTGCGAGCAT | 1000
52 | GCGGCTGAGAACACAGGATGTGGCTTTTGGCAGATG | 12800
53 | ACTATTTTTAGACTTCCCCACCCCGCAGTTTCAAGG | 554
54 | TGTGTAACTTCCTGGCTTTGGTGGTTTCCCCCTCCT | 1390
55 | CTCCACCGGATGCAGCAATGAAGGCCGCAGGAATGG | 3990
56 | CTCACTTCCCCGGCAGCTCCCTCGCCCCGACCGCAG | 479
57 | CTTTGTTGAAAAGGATGTGGTCATCTGATCTTGCTG | 3320
58 | ACAGGAAATGACATCAGAATCTCCAAACCACAACCA | 5020
59 | GAGGAAGAGTCTTCCTGTAACCACTAGAGGGCGCTG | 663

Row | Sequence | ETS1 binding intensity
60 | TGGTTTCTCACTGGCGGATGTGGGTGGGTCGCCTCC | 6390
61 | CCCAATTTCCTTTGCTCTGCTGTCTGCCAACCGCAA | 491
62 | TGCTCAGAAGGGCATCCGGTTGCGGAGAAGGTACAC | 2000
63 | TAACTACTTCCTTTTACTATCTACCACAATTTAATT | 510
64 | GAGTCGCTTCCGCTCCCGCCCCGCTCTGTGGCGTAG | 1330
65 | GCAGCTGCAAACAGGAAACCACAGCAGCGTAGCGGA | 8470
66 | CTCACTCATCTGACTTCCTGCGGTTTACGACAACAG | 1970
67 | CTTGTGAAATGTATCCTGTGGTTGCCGGCTGAAGTG | 419
68 | TAAAACACCAGGAAACTCTGTGGTGAGTGGGAGGTG | 1220
69 | GGCTGGCCTAGGAACTTCCGCCACAAGTCCCGCCCC | 2220
70 | GCGCACTTCCGGGCTGGTGAACGCGGTGACGTCACC | 1210
71 | CACCTGGCCCGGACGGCTGCGGTCTGGAGGGCTGTC | 792
72 | CCGCCGCGACACTTCCGGCGGCCACCACAGGGTATT | 3020
73 | GTACTGAGTCACAGGAAACCACAAGGGAAGGGTCCC | 4720
74 | GTTGAGTAGTGACAGGAAGTGACCGCAAGGGGGCGC | 44800
75 | AGCTTGCTTCCTGTCCCCAAAACCCACAGCACACGG | 1120
76 | GTTGGGGTGCGTGTAGGATGTGGTCTGGGATGATTA | 2610
77 | GACAAAACACAGAAAGGAAGTGGTCAACTATTGCAC | 4930
78 | CCACTGCCGGAAGGGGAACTGTGGGGGTGCGCGAGT | 963
